Source: PubChem BioAssay
Granule exo inh = blocks lytic granule exocytosis; TALL-104 LAMP-1 surface exposure, flow cytometry; cells stimulated with thapsigargin and PMA; inhibition, % at 10 µM; 360,000 compounds, 0.66% hits;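 active = inhibition above about 55%, limit read from the data; inconclusive = no clear call, values can overlap the other calls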
Myeloid diff MLP = compounds promoting myeloid differentiation; ER-HoxA9 myeloid progenitors, lysozyme-GFP differentiation, flow cytometry; calls only at 10 µM; 360,000 compounds, 1% hits; AID 624256;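 active = normalized GFP-positive differentiation at or above the plate's own cutoff, the solvent-only control mean plus 3 SD; inconclusive = no clear call, values can overlap the other calls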;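 note: cells exposed to compound for four days before flow analysis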
ABCB6 inh 2 = inhibitors of human ABC transporter ABCB6; Q9NP58; K562-ABCB6 porphyrin accumulation, flow cytometry, 1 h; active compounds read low; fluorescence ratio to DMSO, % at 10 µM; 360,000 compounds, 0.19% hits; AID 602162;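 active = fluorescence ratio to DMSO below 75%, the collection mean minus 3 SD; inconclusive = too few cells collected in the well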;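 note: signal is porphyrin accumulated inside mitochondria; lower ratio means ABCB6 inhibition with less porphyrin fluorescence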
Target sequence (Q9NP58 whole entry, looked up): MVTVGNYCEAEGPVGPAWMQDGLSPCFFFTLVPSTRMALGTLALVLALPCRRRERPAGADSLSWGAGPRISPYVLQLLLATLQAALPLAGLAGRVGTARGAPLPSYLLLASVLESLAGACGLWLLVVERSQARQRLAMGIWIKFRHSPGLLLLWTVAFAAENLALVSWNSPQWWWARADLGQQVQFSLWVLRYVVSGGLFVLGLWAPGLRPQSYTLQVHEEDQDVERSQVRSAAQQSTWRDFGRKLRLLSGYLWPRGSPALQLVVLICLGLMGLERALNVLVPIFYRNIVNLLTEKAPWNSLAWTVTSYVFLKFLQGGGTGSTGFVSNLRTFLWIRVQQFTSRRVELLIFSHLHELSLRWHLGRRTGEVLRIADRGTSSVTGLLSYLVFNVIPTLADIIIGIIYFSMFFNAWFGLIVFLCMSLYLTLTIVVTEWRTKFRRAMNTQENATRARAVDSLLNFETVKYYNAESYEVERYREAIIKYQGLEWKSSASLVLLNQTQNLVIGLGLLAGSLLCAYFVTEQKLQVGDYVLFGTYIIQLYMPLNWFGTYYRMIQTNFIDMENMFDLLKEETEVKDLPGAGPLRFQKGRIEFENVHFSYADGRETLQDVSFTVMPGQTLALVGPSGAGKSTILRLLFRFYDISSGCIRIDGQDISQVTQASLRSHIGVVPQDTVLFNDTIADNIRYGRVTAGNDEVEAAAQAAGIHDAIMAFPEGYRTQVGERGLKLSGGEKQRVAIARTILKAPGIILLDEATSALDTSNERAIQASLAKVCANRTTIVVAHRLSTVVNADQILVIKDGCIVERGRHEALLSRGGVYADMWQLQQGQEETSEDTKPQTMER
Numbers stand for hits; – = inactive; ? = inconclusive; · = not tested or not shown; + = active, no number. Shown are actives, neighbours in structure and some others; about 1.8% of the full set was active somewhere.

SMILES	Granule exo inh	Myeloid diff MLP	ABCB6 inh 2
C[C@H](NC(=O)C1CCN(C(=O)[C@@H]2CCCN2C(=O)OC(C)(C)C)CC1)C(=O)NCc1ccc(F)cc1	–	–	–
O=C(COC(=O)CNC(=O)c1cccc([N+](=O)[O-])c1)NCc1ccco1	–	+	–
CC1CCCC(NC(=O)C2COc3ccccc3O2)C1C (centres undefined)	–	–	–
CCN(CC)S(=O)(=O)c1cc(NC(=O)[C@@H](NC(N)=O)C(C)C)ccc1C	–	–	–
COC(=O)[C@]12CCCCC=C1N(CCC1=CCCCC1)C(=O)[C@H](CC(=O)NCC13CC4CC(CC(C4)C1)C3)C2	–	–	–
CC1(C(=O)NS(=O)(=O)c2ccc(Cl)cc2)CCN1C(=O)CCc1ccccc1 (centres undefined)	–	–	–
Cc1cc(C)c(NC(=O)C2CCCN2CCO)c(C)c1 (centres undefined)	–	+	–
COc1ccc(-c2nc3ccccc3c(=O)n2N)cc1	–	–	–
O=C(/C=C/c1cn(CC(O)CN2CCCCC2)c2ccccc12)c1ccccc1 (centres undefined)	–	–	–
CCOC(=O)C1(C)CCN1C(=O)c1cccc2ccccc12 (centres undefined)	–	–	–
CCc1ccc(CNC(=O)C2CCCN(S(=O)(=O)N3CC(C)CC(C)C3)C2)cc1 (centres undefined)	–	+	–
Fc1cccc(-n2c(-c3ccco3)nc3nc4ccccc4nc32)c1	–	–	–
COc1cc(Cl)c(NC2=CC(=O)C(=O)c3ccccc32)c(OC)c1	–	+	–
CN(C)c1ccc(CNC(=O)CC[C@H]2O[C@@H](n3cnc4c(NC(=O)c5ccccc5)ncnc43)[C@H](O)[C@@H]2O)cc1	–	–	–
Nc1c(C(=O)CSc2nnnn2-c2ccccc2)c(=O)[nH]c(=O)n1C1CC1	–	–	–
CCOc1ccccc1OCCCC(=O)Nc1sccc1C(N)=O	–	–	–
CCOC(=O)N1CCN(C(=O)CNS(=O)(=O)c2c(C)cc(C)cc2C)CC1	–	–	–
C[C@H]1O[C@H](C2CCCC2)CC2=C1C(=O)OC(C)(C)O2	–	–	–
CC(C)n1nnnc1C1c2ccccc2C(=O)N1C1CC1 (centres undefined)	–	·	–
Cc1ccc(-c2csc(=Nc3cccnc3)n2CCCn2ccnc2)cc1C	–	–	–
COCCn1c(SCC(=O)c2c[nH]c3ccccc23)nnc1-c1ccncc1	–	–	–
O=C(CCc1nc2ccccc2c(=O)[nH]1)Nc1cc(Cl)ccc1N1CCCCC1	–	+	–
Cc1cc(Nc2cccc([N+](=O)[O-])c2)c2cccc(C)c2n1	–	–	–
COc1ccc(CCN2C(=O)c3[nH]nc(-c4ccccc4O)c3C2c2cccc(Cl)c2)cc1 (centres undefined)	62	–	–
Cc1ccccc1C(=O)NCC(=O)OCC(=O)NNC(=O)c1ccccc1F	–	–	–
SMILES	Granule exo inh	Myeloid diff MLP	ABCB6 inh 2
COCCNC(=S)N1CCC2CC1c1c(Cl)cccc12 (centres undefined)	–	–	–
COc1cc(NC(=O)CNC(=O)Cn2cnc3sc(C)c(C)c3c2=O)cc(OC)c1OC	–	–	–
CC(C)CC1C(=O)N(Cc2cn(CCC3OCCO3)nn2)CCS(=O)(=O)N1Cc1ccc(-c2cccc(N(C)C)c2)cc1 (centres undefined)	–	–	–
Cc1ccc(C(=O)C2CC2)cc1C	–	–	–
CCCCN1CCN=C1N(C)C	–	–	–
Cc1cccc(-c2nnc3sc(-c4ccccc4)nn23)c1	–	–	–
CCN1/C(=C/C=C/c2sc3ccccc3[n+]2CC)Sc2ccccc21	75	–	–
CCC(C)n1c(NC(=O)c2ccccc2)c(C#N)c2nc3ccccc3nc21 (centres undefined)	–	+	–
O=C(Nc1ccnc(-c2cccnc2)n1)c1cccs1	–	–	–
COc1cc(NS(=O)(=O)c2ccc(NC(=S)NC(=O)c3ccc(F)cc3)cc2)nc(OC)n1	–	–	–
Cc1c(CC(=O)O)c(=O)oc2c(C)c(OCc3nn[nH]n3)ccc12	–	+	–
COc1ccc(NC(=O)N2CCN(c3nc(-c4cccc(OC)c4)cs3)CC2)cc1	–	+	–
O=C(c1ccccc1)c1c2c(cc3sc4ccccc4[n+]13)-c1cccc3cccc-2c13	88	?	–
CCN(CC(=O)NCc1ccc(F)cc1)C(=O)C1CCN(S(=O)(=O)c2ccc(C(C)C)cc2)CC1	–	–	–
C#CCOCCOCCOCCNc1nc(N2CCN(C(=O)[C@H](CCC(=O)O)n3cc([C@@H](N)CCCCN)nn3)CC2)nc(N2CCN(C(=O)[C@H](CCCCN)n3cc([C@@H](N)CC(N)=O)nn3)CC2)n1	59	–	–
Cc1ccc(N=Cc2cccc(O)c2O)c(C)c1	93	–	–
O=C1Cc2cc(S(=O)(=O)N3CCNCC3)ccc2N1	–	–	–
CCN1N=C(c2ccccc2)Cn2c1nc1ccccc12	–	–	–
C[C@@H]1CN([C@H](C)CO)C(=O)c2cc(Br)cnc2O[C@@H]1CN(C)C(=O)CC1CC1	–	–	–
CC(NC(=O)c1ccc(S(=O)(=O)NCc2ccco2)cc1)c1ccc(F)cc1 (centres undefined)	–	–	–
S=c1[nH]nc(-c2cc(-c3ccccc3)n[nH]2)n1/N=C/C(Br)=C/c1ccccc1	63.4	·	–
COc1ccc(NC(=O)C2(C)CCCN2C(=O)C(C)C)cc1OC (centres undefined)	–	–	–
CC(=O)N1N=C(c2ccco2)CC1c1cc2cc(C)ccc2nc1Cl (centres undefined)	–	+	–
COCCN1C(=O)CCC1(C)C(=O)NC(C)(C)C (centres undefined)	–	–	–
CNc1nc(Oc2ccc3sc(C)nc3c2)c2sccc2n1	–	–	–
SMILES	Granule exo inh	Myeloid diff MLP	ABCB6 inh 2
Cc1ccc(C)c(N2CCN(C(=O)c3ccc(CSc4nc5ccncc5[nH]4)cc3)CC2)c1	–	+	–
N#Cc1ccc(-c2ccc(Cl)cc2)nc1SCC(=O)c1cccc(Cl)c1	–	+	–
COc1ccc(C2=NN(C(=O)CSc3nc4ncc(Cl)cc4[nH]3)C(c3ccco3)C2)cc1 (centres undefined)	–	–	–
O=C(Nc1ccccc1)c1nnsc1S(=O)c1ccc(Cl)cc1 (centres undefined)	60.3	?	–
Cc1ccccc1CN1CCN(C(C)C(=O)NNC(=O)c2ccc(F)cc2)CC1 (centres undefined)	–	–	–
O=C(O)CCn1c(SCCOc2ccccc2)nc2ccccc21	–	–	–
